D1 ag: human D1 receptor agonism | P21728 | HEK293 T-REx D1 cells, calcium flux, agonist mode | activation, % at 2 µM | hit rate 1% among 360,000 | AID 504660; in the data active means activation above about 30%
Target sequence (P21728 whole entry, looked up): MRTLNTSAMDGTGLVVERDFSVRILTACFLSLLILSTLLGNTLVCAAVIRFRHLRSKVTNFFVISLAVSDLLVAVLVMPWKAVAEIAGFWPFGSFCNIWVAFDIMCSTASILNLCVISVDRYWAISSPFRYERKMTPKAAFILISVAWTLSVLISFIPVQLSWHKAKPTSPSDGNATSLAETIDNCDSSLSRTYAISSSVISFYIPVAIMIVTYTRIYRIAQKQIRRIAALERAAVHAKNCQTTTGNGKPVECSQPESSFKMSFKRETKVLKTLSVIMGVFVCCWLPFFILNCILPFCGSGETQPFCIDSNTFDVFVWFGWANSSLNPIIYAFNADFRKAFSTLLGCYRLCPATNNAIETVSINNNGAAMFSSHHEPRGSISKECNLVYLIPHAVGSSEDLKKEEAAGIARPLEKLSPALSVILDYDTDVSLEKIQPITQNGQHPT
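Inducible HEK293 T-REx D1 cells, force-coupled to calcium signalling, were plated at 4000 cells/well with tetracycline and held overnight at 30 C. After no-wash calcium dye loading, compound-evoked calcium rise over 180 s flagged agonists.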
TRHR agonist-1: agonists of human TRH receptor; P34981; AID 493084; activation, % at 2 µM; TRHR cells, calcium flux fluo-8, FDSS agonist mode; hit rate 0.18% among 360,000; in the data active means activation above about 30%
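Fluo-8-loaded TRHR cells; 10 s baseline, compound added, kinetic Ca2+ fluorescence read 1/s, agonist mode.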
TRHR enhancer-1: allosteric enhancers of human TRH receptor; TRHR cells, fluo-8 calcium fluorescence, EC20 TRH enhancement; enhancement, % at 2 µM; hit rate 0.66% among 360,000; AID 493056; in the data active means enhancement above about 30%
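TRHR-expressing cells loaded with fluo-8 calcium dye were read kinetically (ex 480/em 530) during compound addition, then stimulated with an EC20 of TRH (10 nM final). Enhancement of the Gq-mediated intracellular calcium response was scored.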
D1 PAM: potentiators of human D1 dopamine receptor; P21728; HEK293 TREx D1 cells, calcium flux, dopamine EC20 potentiation; potentiation, % at 10 µM; hit rate 0.036% among 360,000; AID 504651; in the data active means potentiation above about 30%
D1 antagonist: human D1 dopamine receptor antagonism. P21728. HEK293 TREx D1 cells, calcium flux, dopamine EC80; hits give low values. activity change, negative = inhibition, % at 10 µM. hit rate 3.2% among 360,000. AID 504652; in the data active means activity change below about -30%
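Inducible Hek293 Trex D1 cells (tetracycline, overnight, 30 C). Calcium dye 30–90 min RT. Antagonist mode: EC80 dopamine added after 180 s compound read.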
TRHR enhancer-2: human TRH receptor allosteric enhancement confirmation | shares compounds with TRHR enhancer-1 | TRH receptor cell assay, enhancer confirmation qHTS | activity change, negative = inhibition, % at 46.1 µM | 970 tested, under 10 active | AID 493076;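 further: compound effect scored on response to added TRH at EC20 of 10 nM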
TRHR agonist-2: confirmation of human TRH receptor agonists; shares compounds with TRHR enhancer-1; TRHR-expressing cells, agonist activation read-out; Potency, µM (highest dose often 46.1 µM), most hits filed as activators; hit rate 8% among 970; further: nearly all actives have a fitted effect of over 75% in size
Hits are given with their value. Sampled rows, rich in hits. Any-hit rate of the full collection: about 4.7%. Unless noted, the call rests on the fitted dose curve; in most records, active means well fitted curve in the direction sought with a large enough effect; inconclusive means small, poorly fitted or top-dose-only effect, or another doubt; inactive means no such curve, though single readings can be large; an effect the other way counts as inactive or inconclusive.

Results for Cc1ccc(S(=O)(=O)Nc2ccccc2F)cc1C(=O)N1CCN(c2ccccc2O)CC1 ?
D1 ag: inactive; TRHR agonist-1: inactive; TRHR enhancer-1: inactive; D1 PAM: inactive; D1 antagonist: inactive

What do the screens show for `Cc1ccc(S(=O)(=O)c2cn(CC(=O)Nc3ccccc3C)c3cc4c(cc3c2=O)OCO4)cc1`?
D1 ag: inactive; TRHR agonist-1: inactive; TRHR enhancer-1: inactive; D1 PAM: inactive; D1 antagonist: inactive

How did CN(C)CCCNC1=CC(=O)CC(c2ccccc2)C1 (stereo not drawn) do in these assays?
D1 ag: inactive; TRHR agonist-1: inactive; TRHR enhancer-1: 56; D1 PAM: inactive; D1 antagonist: inactive; TRHR enhancer-2: inactive; TRHR agonist-2: inactive

What do the screens show for `CCOC(=O)C1CCCN(c2nc3ccccc3nc2C(C#N)C(=O)OC(C)C)C1` (stereo not drawn)?
D1 ag: inactive; TRHR agonist-1: 42.4; TRHR enhancer-1: inactive; D1 PAM: inactive; D1 antagonist: inactive; TRHR enhancer-2: inactive; TRHR agonist-2: inconclusive

What do the screens show for `COc1ccc(S(=O)(=O)Oc2ccc3c(c2)O/C(=C\c2cccnc2)C3=O)cc1`?
D1 ag: inactive; TRHR agonist-1: inactive; TRHR enhancer-1: inactive; D1 PAM: inactive; D1 antagonist: inactive

Results for Cc1ccc(C)c(N2CCN(C(=O)C3CCN(S(=O)(=O)c4ccc5[nH]c(=O)oc5c4)CC3)CC2)c1 ?
D1 ag: inactive; TRHR agonist-1: inactive; TRHR enhancer-1: inactive; D1 PAM: inactive; D1 antagonist: inactive

What do the screens show for `COc1cc(Cl)c(NC(=O)CN(C)S(=O)(=O)c2ccc3c(c2)CCCC(=O)N3)c(OC)c1`?
D1 ag: inactive; TRHR agonist-1: inactive; TRHR enhancer-1: inactive; D1 PAM: inactive; D1 antagonist: inactive

Results for Cc1ccc(NC(=O)OCCN2CCN(S(=O)(=O)c3ccc(C)cc3)CCC2=O)cc1 ?
D1 ag: inactive; TRHR agonist-1: inactive; TRHR enhancer-1: inactive; D1 PAM: inactive; D1 antagonist: inactive

Results for COc1ccc(Cl)cc1N/C(N)=N/c1nc(C)cc(=O)[nH]1 ?
D1 ag: inactive; TRHR agonist-1: inactive; TRHR enhancer-1: inactive; D1 PAM: inactive; D1 antagonist: inactive

Results for CCn1cc(C(=O)O)c(=O)c2cc(F)c(N3CCN(C)CC3)cc21 ?
D1 ag: inactive; TRHR agonist-1: inactive; TRHR enhancer-1: inactive; D1 PAM: inactive; D1 antagonist: inactive

How did COc1ccccc1C(=O)N1CCN(Cc2cn[nH]c2-c2ccc(F)cc2F)CC1 do in these assays?
D1 ag: inactive; TRHR agonist-1: inactive; TRHR enhancer-1: 57; D1 PAM: inactive; D1 antagonist: inactive; TRHR enhancer-2: inactive; TRHR agonist-2: inactive

Results for Cc1cc(C)cc(Nc2ncnc3c2nc2n3CCCC2)c1 ?
D1 ag: inactive; TRHR agonist-1: inactive; TRHR enhancer-1: inactive; D1 PAM: inactive; D1 antagonist: inactive

How did COCCN1CCN(Cc2cn(C)nc2-c2ccc(Oc3ccccc3)cc2)CC1 do in these assays?
D1 ag: inactive; TRHR agonist-1: inactive; TRHR enhancer-1: 44; D1 PAM: inactive; D1 antagonist: inactive; TRHR enhancer-2: inactive; TRHR agonist-2: inactive

How did CC1CCN(C(=O)c2ccc(NS(=O)(=O)c3ccccc3)cc2)CC1 do in these assays?
D1 ag: inactive; TRHR agonist-1: inactive; TRHR enhancer-1: 43.9; D1 PAM: inactive; D1 antagonist: -31.8; TRHR enhancer-2: inactive; TRHR agonist-2: inactive

Results for CN(c1ccc(OCC(=O)OCC(=O)Nc2ccc(Br)cc2)cc1)S(=O)(=O)c1cccs1 ?
D1 ag: inactive; TRHR agonist-1: inactive; TRHR enhancer-1: inactive; D1 PAM: inactive; D1 antagonist: inactive

Results for CCNc1cccc2c1C(=O)N(C)C2=O ?
D1 ag: inactive; TRHR agonist-1: inactive; TRHR enhancer-1: inactive; D1 PAM: inactive; D1 antagonist: inactive

How did CCc1cccc(C)c1NC(=O)Cn1nc(C)c2nn(-c3ccc(Cl)cc3)c(C)c2c1=O do in these assays?
D1 ag: inactive; TRHR agonist-1: inactive; TRHR enhancer-1: inactive; D1 PAM: inactive; D1 antagonist: inactive

What do the screens show for `Cc1ccc(C(=O)COC(=O)c2cc(=O)[nH]c3ccccc23)cc1`?
D1 ag: inactive; TRHR agonist-1: inactive; TRHR enhancer-1: 47; D1 PAM: inactive; D1 antagonist: inactive; TRHR enhancer-2: inactive; TRHR agonist-2: inactive

How did CN(C(=O)c1cccc(NC(=O)c2ccco2)c1)c1ccccc1 do in these assays?
D1 ag: inactive; TRHR agonist-1: 34; TRHR enhancer-1: inactive; D1 PAM: inactive; D1 antagonist: inactive; TRHR enhancer-2: inactive; TRHR agonist-2: inactive

What do the screens show for `COc1ccc(Cl)cc1NC(=O)CN(C)C(=O)CCc1nc2ccccc2c(=O)[nH]1`?
D1 ag: inactive; TRHR agonist-1: inactive; TRHR enhancer-1: inactive; D1 PAM: inactive; D1 antagonist: inactive

Results for CCCCc1nc2cc(C(=O)N3CCNC(=O)C3CC(=O)OC)ccc2o1 (stereo not drawn) ?
D1 ag: inactive; TRHR agonist-1: inactive; TRHR enhancer-1: 89; D1 PAM: inactive; D1 antagonist: inactive; TRHR enhancer-2: inactive; TRHR agonist-2: inactive

What do the screens show for `COc1ccccc1NC(=O)COn1nnc2ccc(S(=O)(=O)N3CCOCC3)cc21`?
D1 ag: inactive; TRHR agonist-1: inactive; TRHR enhancer-1: 59.3; D1 PAM: inactive; D1 antagonist: inactive; TRHR enhancer-2: inactive; TRHR agonist-2: inactive

What do the screens show for `COc1ccc(-n2c(=O)c3c(c4cc(OC)ccc4n3C)n(CC(=O)NCC3CCCO3)c2=O)cc1` (stereo not drawn)?
D1 ag: inactive; TRHR agonist-1: inactive; TRHR enhancer-1: inactive; D1 PAM: inactive; D1 antagonist: inactive

How did CN(CCc1cnn(C)c1)C(=O)C1CCC(=O)N(CC2CCCCC2)C1 (stereo not drawn) do in these assays?
D1 ag: inactive; TRHR agonist-1: inactive; TRHR enhancer-1: 66; D1 PAM: inactive; D1 antagonist: inactive; TRHR enhancer-2: inactive; TRHR agonist-2: inactive

How did CCOC(=O)CSc1ccc2nnc(-c3ccncc3)n2n1 do in these assays?
D1 ag: inactive; TRHR agonist-1: inactive; TRHR enhancer-1: 52; D1 PAM: inactive; D1 antagonist: inactive; TRHR enhancer-2: inactive; TRHR agonist-2: inactive

Results for N=c1sccn1CC(=O)Nc1ccc(S(N)(=O)=O)cc1 ?
D1 ag: inactive; TRHR agonist-1: inactive; TRHR enhancer-1: 54; D1 PAM: inactive; D1 antagonist: inactive; TRHR enhancer-2: inactive; TRHR agonist-2: inactive

How did O=C(NC1CC(=O)N(c2ccc(F)cc2)C1)c1ccc(S(=O)(=O)N2CCOCC2)cc1 (stereo not drawn) do in these assays?
D1 ag: inactive; TRHR agonist-1: inactive; TRHR enhancer-1: inactive; D1 PAM: inactive

Results for O=C(CNCc1ccccc1Cl)Nc1ccc(C(=O)N2CCCCC2)cc1 ?
D1 ag: inactive; TRHR agonist-1: inactive; TRHR enhancer-1: 41.3; D1 PAM: inactive; D1 antagonist: inactive; TRHR enhancer-2: inactive; TRHR agonist-2: inactive

Results for CCc1cc(CN2CCOCC2)c(NC(=O)c2ccccc2)s1 ?
D1 ag: inactive; TRHR agonist-1: inactive; TRHR enhancer-1: 64; D1 PAM: inactive; D1 antagonist: inactive; TRHR enhancer-2: inactive; TRHR agonist-2: inactive
